{"source": "PubChem BioAssay (NCI)", "note": "Where “and” joins values, the source holds several entries; their conditions need not be identical. Identical values can stand only once. The panel holds about 83,000 compounds, 20% with a hit somewhere; the sample as a whole holds those more often.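 Cells were grown in 96-well plates and exposed to the test compound at a single concentration for 48 hours; results are reported as percent growth, with values below 10 considered active.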 Calls of active or inactive are those of the source.", "data": [{"test_system": "MDA-MB-468 breast", "test": "NCI-60 one-dose screen, 48 h (100 = growth as untreated, 0 = no growth, -100 = all killed)", "settings": "10 µM unless noted", "values": [{"molecule": "O=C(c1ccccc1)N(CCCCl)C(=O)N(CCCCl)C(=O)c1ccccc1", "growth": "94.2% (inactive)"}, {"molecule": "CCOC(=O)c1c(C)nc2c(c1N)/C(=C/c1ccc(OC)cc1)C(=O)N2Cc1ccccc1", "growth": "66.7% (inactive)"}, {"molecule": "NC(CCc1nc2ccccc2c(=O)[nH]1)C(=O)O", "note": "(stereo not given)", "growth": "105% (inactive)"}, {"molecule": "CCC(c1ccc(OC)cc1)C(CC)c1ccc(OCC[N+](C)(C)C)cc1", "note": "(stereo not given)", "growth": "19.3% (inactive)"}, {"molecule": "c1ccc(C2CCCCC2)c(OCCCCCN2CCNCC2)c1", "growth": "-36.2% (active)"}, {"molecule": "CCOC(=O)/C(=C/CC/C(C)=C/CC/C(C)=C/CCc1ccoc1)CC(=O)N1CCCCC1", "growth": "0.246% (active)"}, {"molecule": "COc1cc(/C=C2/C=C(c3ccccc3)N(CCc3ccc(S(N)(=O)=O)cc3)C2=O)cc(OC)c1OC", "growth": "94.7% (inactive)"}, {"molecule": "Cc1cccc(Cc2cnc(NC(=O)c3ccc4nnsc4c3)s2)c1", "growth": "94.8% (inactive)"}, {"molecule": "OC(CSc1ccccc1)CN1CCN(c2cccc(Cl)c2)CC1", "note": "(stereo not given)", "growth": "96.8% (inactive)"}, {"molecule": "Nc1n[nH]c2cccc(C#Cc3cccc(NC(=O)c4ccc(N5CCOCC5)c(C(F)(F)F)c4)c3)c12", "growth": "21.8% (inactive)"}, {"molecule": "O=C1c2cc3c(cc2-c2c1c1cc(F)c(F)cc1c(=O)n2C[C@H](O)CO)OCO3", "growth": "-57.2% (active)"}, {"molecule": "c1ccc2[nH]c(-c3ccc(-c4nccc5c4[nH]c4ccccc45)cc3)nc2c1", "growth": "44.8% (inactive)"}, {"molecule": "C[C@H]1c2cccc(O)c2C(O)=C2C(=O)[C@]3(O)C(O)=C(C(N)=O)C(=O)[C@@H](N(C)C)[C@@H]3[C@@H](O)[C@@H]21", "growth": "41.8% (inactive)"}, {"molecule": "CS(=O)(=O)c1ccc(/C(=N/N=C(N)N)c2ccc(F)cc2)cc1", "growth": "-5.12% (active)"}, {"molecule": "COc1cc(-c2nn(-c3cccc(NC(=O)CCN4CCN(c5ccccc5)CC4)c3)cc2-c2ccncc2)ccc1Cl", "growth": "28.8% (inactive)"}, {"molecule": "COc1cnc2c(c1)C(=O)c1c-2n(CCCNC2=NCCS2)c(=O)c2cc(F)ccc12", "growth": "-17.6% (active)"}, {"molecule": "C[C@H]1[C@H](C)CC[C@]2(C(=O)O)CC[C@]3(C)C(=CC[C@@H]4[C@@]5(C)C[C@@H](Cc6cn([C@@H]7O[C@H](CO)[C@@H](O)[C@H](O)[C@H]7O)nn6)[C@H](O)C(C)(C)[C@@H]5CC[C@]43C)[C@H]12", "growth": "94.1% (inactive)"}, {"molecule": "COc1ccc(-n2c(=O)sc3c(Cl)nc(C)nc32)c(OC)c1", "growth": "57.8% (inactive)"}, {"molecule": "COc1ccc(Nc2ncc(Br)c(NCCCNC(=O)C3CCC3)n2)cc1", "growth": "71.2% (inactive)"}, {"molecule": "CC(=O)OC[Si](C)(C)c1ccccc1", "growth": "95.3% (inactive)"}, {"molecule": "O=C(/C=C/c1ccc(Oc2ccc(Br)cc2)cc1)c1ccc(Br)cc1", "growth": "98.3% (inactive)"}, {"molecule": "CCOC(=O)/C(=C/c1c(-c2ccccc2)[nH]c2ccccc12)C(=O)c1ccc(Cl)cc1", "growth": "19.8% (inactive)"}, {"molecule": "O=S(=O)(Nc1nccs1)c1ccc(Nc2nc(-c3ccncc3)cs2)cc1", "growth": "101% (inactive)"}, {"molecule": "Cc1nnc(/N=C2\\NC(=O)/C(=C/c3ccc(N(C)C)cc3)S2)s1", "growth": "87.2% (inactive)"}, {"molecule": "O=C(CC(SCc1ccccc1)c1ccccc1)c1ccccc1", "note": "(stereo not given)", "growth": "84.9% (inactive)"}, {"molecule": "CCn1c(C)nc([N+](=O)[O-])c1Sc1nc(N)nc2nc[nH]c12", "growth": "-11.2% (active)"}, {"molecule": "CC1Cc2c(ncnc2-n2cnc3ccccc32)N(C)c2ccccc21", "note": "(stereo not given)", "growth": "9.47% (active)"}, {"molecule": "O=c1[nH]cnc2c1ncn2C1OC(CO)C(O)C1O", "note": "(stereo not given)", "growth": "123% (inactive) and 113% (inactive) and 111% (inactive)"}, {"molecule": "N#CC1=C(N)Oc2ccc3ccccc3c2C1c1ccc([N+](=O)[O-])cc1", "note": "(stereo not given)", "growth": "66.7% (inactive)"}, {"molecule": "CC(C)OCc1cc(CN2CCN(c3cccc(Cl)c3)CC2)c(O)c2ncccc12", "growth": "-15.4% (active)"}, {"molecule": "CC[C@@]1(O)C(=O)OCc2c1cc1n(c2=O)Cc2c-1nc1ccccc1c2/C=N/OC(C)(C)C", "growth": "-44.5% (active)"}, {"molecule": "CCn1c(SCCc2ccccc2)nnc1-c1nn(-c2ccc(Cl)cc2Cl)c(-c2ccc(Cl)cc2)c1C", "growth": "45.9% (inactive)"}, {"molecule": "CC(=O)OCC(=O)C1(O)C(C)CC2C3C=C(C)C4=Cc5c(cnn5-c5ccccc5)CC4(C)C3C(O)CC21C", "note": "(stereo not given)", "growth": "-10.9% (active)"}, {"molecule": "CCCOc1ccc2c(c1)CC[C@@H]1[C@@H]2CC[C@@]2(C)[C@H]1CC[C@]2(C)O", "growth": "59.8% (inactive)"}, {"molecule": "COc1ccc(C(=O)/C=C/c2ccc(OCc3ccc(Cl)cc3)c(OC)c2)cc1OC", "growth": "50.9% (inactive)"}, {"molecule": "COc1ccc(-c2cnc(NC(=O)CCCCCCNC(=O)C(O)(O)C(F)(F)F)s2)cc1", "growth": "-33.6% (active)"}, {"molecule": "CC(=O)n1cc(/C=C2\\N=C(c3ccc(Cl)cc3)N(c3ccc(S(=O)(=O)Nc4nccs4)cc3)C2=O)c2ccccc21", "growth": "96.1% (inactive)"}, {"molecule": "BrC1=C(Br)C(Br)(Br)C(Br)=C1Br", "growth": "97.7% (inactive)"}, {"molecule": "O=C(c1ccc(O)cc1)c1ccc(O)cc1", "growth": "110% (inactive)"}, {"molecule": "CCCN1C(=O)/C(=c2\\sc3n(c2=O)NC2C(N=3)N(CC)C(=O)N2CC)c2ccccc21", "note": "(stereo not given)", "growth": "14.6% (inactive)"}]}]}
